# C diff growth – C. difficile growth inhibition | Clostridium difficile clinical isolate growth, OD600, 24 h; stronger effect = lower value | growth activity, negative = inhibition, % at 16 µg/mL (by protocol) | hit rate 0.25% among 86,000;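 active = mean growth activity at or below -80% and every replicate also at or below -80%; inconclusive = mean at or below -80% but some replicate above -80%; inactive = mean growth activity above -80%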
# T cruzi growth-1 – blocks T. cruzi growth in NIH3T3 culture | T. cruzi beta-gal in NIH3T3, GalScreen luminescence, 90 h | inhibition, % at 8.34 µM | hit rate 5.9% among 77,000 | AID 624255;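 active = mean inhibition above about 93%, with at least 55% of replicates each passing it, limit read from the data, passing the limit was not always enough; inconclusive = only one of those two conditions holds; inactive = neither condition holds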
# Pf Dd2 inh – blocks growth of Plasmodium falciparum Dd2 parasites. P. falciparum Dd2 growth, SYBR Green, 72 h; stronger effect = lower value. activity change, % at 10 µM. hit rate 2.3% among 94,000. AID 1159554; in the data active = activity change below about -80%; inconclusive = no clear call, values can overlap the other calls
# T cruzi growth-2 – blocks T. cruzi growth in NIH3T3 host cells. shares compounds with T cruzi growth-1. T. cruzi beta-gal in NIH3T3, GalScreen luminescence, 90 h. inhibition, % at 8.35 µM. hit rate 72% among 5,600. AID 651739;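 active = mean replicate inhibition above about 95% and at least 55% of replicates individually reaching it, limit read from the data; inconclusive = only one of the two criteria is met; inactive = neither criterion is met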
# T cruzi growth-3 – blocks T. cruzi growth in NIH3T3 host cells; shares compounds with T cruzi growth-1; T. cruzi beta-gal in NIH3T3, GalScreen luminescence, 90 h; inhibition, % at 2.09 µM; hit rate 21% among 5,600;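 active = mean inhibition above about 95%, with at least 55% of replicates also reaching it, limit read from the data; inconclusive = meets just one of the two conditions; inactive = meets neither condition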
# NIH3T3 tox – kills mouse NIH/3T3 fibroblasts. hit rate 14% among 5,600. NIH/3T3 viability, CellTiter-Glo ATP luminescence, 90 h. cytotoxicity (signal decrease), % at 8.35 µM. shares compounds with T cruzi growth-1;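 active = mean signal decrease across replicates above about 35% based on untreated-well scatter, with enough replicates individually passing, limit read from the data; inconclusive = no rule stated though some were filed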
# NIH3T3 tox 2 – kills mouse NIH/3T3 fibroblasts. AID 651744. NIH/3T3 viability, CellTiter-Glo ATP luminescence, 90 h. hit rate 56% among 5,600. inhibition, % at 24.9 µM. shares compounds with T cruzi growth-1;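 active = mean loss of cell viability signal at or above a set limit, and enough replicates individually reaching it; inconclusive = meets only the mean limit or only the replicate share; inactive = meets neither condition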
# A number is an active result; - = inactive; ? = inconclusive; . = no result shown. An excerpt weighted towards active compounds, which were near 6.7% of everything screened.
SMILES,C diff growth,T cruzi growth-1,Pf Dd2 inh,T cruzi growth-2,T cruzi growth-3,NIH3T3 tox,NIH3T3 tox 2
O=C(N[C@@H]1CC[C@H](CCNS(=O)(=O)c2ccc(F)cc2)O[C@H]1CO)C1CCCC1,-,.,-,.,.,.,.
C[C@@H]1CN([C@H](C)CO)S(=O)(=O)c2ccc(C#Cc3ccccc3)cc2O[C@@H]1CN(C)S(=O)(=O)c1ccccc1F,-,122,-,105,106,-,52
C[C@H](CO)N1C[C@H](C)[C@H](CN(C)C(=O)C2CCOCC2)Oc2ncc(C#Cc3cccc(F)c3)cc2C1=O,-,-,-,.,.,.,.
C[C@@H]1CN([C@@H](C)CO)C(=O)c2cc(NS(=O)(=O)c3ccc(F)cc3)ccc2O[C@@H]1CN(C)Cc1ccc(Cl)c(Cl)c1,-,100.6,-,98.6,-,?,107.2
N#C[C@H]1[C@H](c2ccc(C#Cc3cccc(F)c3)cc2)[C@@H](CO)N1C(=O)C1CCOCC1,-,-,-,.,.,.,.
Cc1noc(C)c1NC(=O)Nc1cccc2c1O[C@@H](CN(C)Cc1ccncc1)[C@H](C)CN([C@@H](C)CO)C2=O,-,110,-,-,-,-,-
CO[C@@H]1CN(C)C(=O)c2cc(NC(=O)c3cnccn3)ccc2OC[C@@H](C)N(CC2CC2)C[C@@H]1C,-,.,-,.,.,.,.
Cc1noc(C)c1NC(=O)N(C)C[C@H]1Oc2c(NS(=O)(=O)c3c(C)noc3C)cccc2C(=O)N([C@H](C)CO)C[C@H]1C,-,104,-,-,-,-,-
C/C=C/c1ccc([C@H]2[C@@H](C#N)N(S(=O)(=O)c3cccc(F)c3)[C@H]2CO)cc1,-,-,-,.,.,.,.
C[C@@H]1CN([C@H](C)CO)S(=O)(=O)c2ccc(/C=C/c3ccccc3)cc2O[C@H]1CN(C)Cc1ccccc1,-,-,-,.,.,.,.
O=C(C[C@H]1C[C@@H]2c3cc(NC(=O)Nc4ccccc4F)ccc3O[C@@H]2[C@H](CO)O1)NCC(F)(F)F,-,-,-,.,.,.,.
CC(C)CC#Cc1ccc2c(c1)O[C@H](CN(C)C(=O)c1ccccc1F)[C@@H](C)CN([C@@H](C)CO)S2(=O)=O,-,103,-,103,?,-,105
C[C@@H]1CN([C@@H](C)CO)S(=O)(=O)c2ccc(C#Cc3ccc(F)cc3)cc2O[C@H]1CN(C)C(=O)NC1CCCCC1,-,-,-,.,.,.,.
O=C(NC1CCCCC1)N1CC(=O)N2[C@H](C1)[C@H](c1ccc(/C=C/c3ccccc3)cc1)[C@@H]2CO,-,.,-,.,.,.,.
C[C@@H]1CN([C@@H](C)CO)S(=O)(=O)c2ccc(C#Cc3ccccn3)cc2O[C@H]1CN(C)C,-,.,-,.,.,.,.
COCC#Cc1ccc2c(c1)O[C@@H](CN(C)Cc1ccncc1)[C@@H](C)CN([C@@H](C)CO)S2(=O)=O,-,?,-,96.8,-,-,-
CN1c2ccc(-c3cccc(C#N)c3)cc2[C@@H]2[C@@H](CCN2S(=O)(=O)c2cccc(F)c2)[C@@H]1CO,-,-,-,.,.,.,.
CCC(=O)NC[C@H]1N[C@H](CO)[C@@H]1c1ccc(-c2ccccc2F)cc1,-,.,-,.,.,.,.
COc1ccc2c3c(n(C)c2c1)[C@H](CO)N(C(=O)NC(C)C)CC31CCN(Cc2nccs2)CC1,-,.,-,.,.,.,.
C[C@H](CO)N1C[C@H](C)[C@@H](CN(C)C(=O)C2CCCCC2)Oc2ncc(C#Cc3cccc(F)c3)cc2C1=O,.,117,-,104,-,-,77
CCCC#Cc1ccc2c(c1)O[C@@H](CN(C)Cc1ccc3c(c1)OCO3)[C@H](C)CN([C@@H](C)CO)S2(=O)=O,-,?,.,98,108,51,104
O=S(=O)(N[C@H]1CC[C@@H](CCn2cc(-c3ccc(F)cc3)nn2)O[C@H]1CO)c1ccccc1F,-,-,-,.,.,.,.
COCC(=O)Nc1ccc2c(c1)OC[C@@H](C)N(Cc1ccccc1F)C[C@@H](C)[C@H](OC)CN(C)C2=O,-,-,-,.,.,.,.
COc1ccccc1CN1[C@@H]2Cn3c(ccc(C4=CCCC4)c3=O)[C@H]1[C@@H](C(=O)N(C)C)[C@@H]2CO,-,-,.,.,.,.,.
C[C@@H]1CCCCO[C@@H](CN(C)S(=O)(=O)c2cccs2)[C@H](C)CN([C@H](C)CO)C(=O)c2cc(NS(=O)(=O)c3ccccc3)ccc2O1,.,.,-,.,.,.,.
SMILES,C diff growth,T cruzi growth-1,Pf Dd2 inh,T cruzi growth-2,T cruzi growth-3,NIH3T3 tox,NIH3T3 tox 2
C[C@H](CO)N1C[C@H](C)[C@H](CN(C)Cc2ccncc2)Oc2cc(C3=CCCCC3)ccc2S1(=O)=O,-,116,-,98,-,58,83
C[C@H](NC(=O)C[C@H]1CC[C@H]2[C@@H](COC[C@H](O)CN2C(=O)Nc2ccccc2)O1)c1ccccc1,.,-,-,.,.,.,.
C[C@H](CO)N1C[C@H](C)[C@H](CN(C)Cc2ccccc2)OCc2ccccc2-c2ccccc2C1=O,.,-,-,.,.,.,.
C[C@@H]1CN([C@H](C)CO)S(=O)(=O)c2ccc(C3=CCCCC3)cc2O[C@@H]1CN(C)Cc1cccnc1,-,.,-,.,.,.,.
C[C@@H]1CN([C@@H](C)CO)S(=O)(=O)c2ccc(C#Cc3ccccc3)cc2O[C@@H]1CN(C)C(=O)c1ccccn1,-,-,-,.,.,.,.
CCCC#Cc1ccc([C@H]2[C@H](CO)N3CCCCN(Cc4ccncc4)C[C@@H]23)cc1,-,107,-,100,-,-,86
C[C@@H]1CCCCO[C@@H](CN(C)S(=O)(=O)c2cn(C)cn2)[C@@H](C)CN([C@H](C)CO)C(=O)c2cc(NC(=O)Nc3cccc4ccccc34)ccc2O1,-,-,-,.,.,.,.
O=C(C[C@@H]1CC[C@H]2[C@@H](COC[C@H](O)CN2C(=O)c2ccccc2F)O1)NCc1ccc(Cl)cc1,.,-,-,.,.,.,.
C[C@@H]1CN([C@H](C)CO)C(=O)c2cc(N(C)C)ccc2O[C@@H](C)CCCCO[C@@H]1CN(C)Cc1ccc(C(F)(F)F)cc1,-,?,-,109,-,-,107
O=C(C[C@@H]1C[C@@H]2c3cc(NS(=O)(=O)c4ccc(F)cc4)ccc3O[C@@H]2[C@@H](CO)O1)NCc1ccccc1F,-,-,-,.,.,.,.
CO[C@@H]1CN(C)C(=O)c2ccc(NC(=O)c3ccc(F)cc3)cc2OC[C@H](C)N(C(=O)c2ccc(F)cc2)C[C@H]1C,.,-,-,.,.,.,.
C[C@H]1CN([C@@H](C)CO)C(=O)c2cc(-c3ccc(C#N)cc3)cnc2O[C@H]1CN(C)C(=O)Nc1ccccc1,-,-,-,.,.,.,.
CN1c2ccc(-c3cccc(C#N)c3)cc2[C@@H]2[C@@H](CCN2S(=O)(=O)c2ccc(F)cc2)[C@@H]1CO,-,105,-,-,-,45,-
COc1ccc(-c2ccc3c(c2)O[C@H](CN(C)Cc2cccnc2)[C@H](C)CN([C@H](C)CO)S3(=O)=O)cc1,-,.,-,.,.,.,.
